Measurements: the OligoGym collection

biological target: LEKR1; assay: pooled miR-30 sensor sort-seq; sequence = guide strand; conditions: shRNA
Note: reference of the scale not given here.

Sequence	sensor-assay potency score (higher = more potent)
TATACTTTTGGATTACATCTTG	-0.0779
TTCTCTACGCACTGTCTCCTGA	-0.0391
TACTCTTTTCAGTTCATCCGAC	0.07

biological target: LENG8; assay: as above; conditions: shRNA

Sequence	sensor-assay potency score (higher = more potent)
TCCACCGTGAACTCGGTGCGGA	-1.28
TTCTTCAGCTCTCGCTCCGGGT	-0.923
TGTACTGAGAAGACCAATCTGT	0.223
TACACCTCCACCGTGAACTCGG	-0.419
TTGAGCAGCTTTTCCGTGCGGT	0.289
TGTTGAACTTGAGACCTCCAGT	-0.589
TAAATTTACAACCCAAGTCCAC	-0.679
TAGTCCTGCTTCTCTTTCCAGT	-0.999
TTCTCGTGTGAGGTATGCCAGC	-1.1
TTGTCCTTCATGAAGACGTTGC	-0.437
TTCATGGTCACCCTTCTCCAAG	-1.23
TTGTACTGCTGGTACCACTGGT	0.0135

biological target: LEPRE1; assay: as above; conditions: shRNA

Sequence	sensor-assay potency score (higher = more potent)
TTCTCCAACTTGTTGATCTTGA	0.193
TTGAGTCTCAAGATCCTTGAAG	-0.379
TTGTTGATCTTGAAGTAGGCGA	-0.0372
TTTCTCTTGCAATCTCTTGGGA	-0.177
TCCAGCTCCATCTCTTCGCTGA	-0.664
TAGAGTCGCACTCCCAGTCGAA	-0.94
TACTGTATCGCTGTCATGCAGC	-0.397
TTGGTAATAGTCTAGGTTCTGC	-0.468
TACACAGACACTTAAGTACTGT	-0.0661
TGCAGCAACAGCTTTCTCCAAC	-1.07
TGTATCGCTGTCATGCAGCGGC	-0.603
TTCTCTTGCAATCTCTTGGGAA	-0.439

biological target: LGALS1; assay: as above; conditions: shRNA

Sequence	sensor-assay potency score (higher = more potent)
TTGATCTTGAAGTCACCGTCAG	0.0268
ATTTGATCTTGAAGTCACCGTC	0.155
TTGCTGTTGCACACGATGGTGT	-0.61
TTTGATCTTGAAGTCACCGTCA	0.476
TTGACGGTCAGGTTGGCCTGGT	-0.281
TGATCTTGAAGTCACCGTCAGC	-1.02
TTGAGATTCAGGTTGCTGGCGA	0.199
TTCGTATCCATCTGGCAGCTTG	-0.744
TTCAGCACGAAGCTCTTAGCGT	-0.712
TTGCACACGATGGTGTTGGCGT	-0.422

biological target: LGALS7B; assay: as above; conditions: shRNA

Sequence	sensor-assay potency score (higher = more potent)
TTACATGGAACCTGCTGGCATT	-1.13
TTTACATGGAACCTGCTGGCAT	-0.552
TTGCTGTTGAAGACCACCTCCG	-0.31
